# In the supplement of paper PMC7184167:
# Where a name gives a salt, the structure may show the parent alone.
# Test system: replication-induced senescent mouse newborn dermal fibroblasts (NBF)
# Assay: relative cell viability of senescent cells (fraction); higher = less killing of senescent cells
# Settings: 1 µM; 3 days
# Protocol: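 Replication-induced senescent newborn mouse skin fibroblasts (NBFs) in 24-well plates were treated with a Selleck FDA-approved drug library at 1 µM for 3 days.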
row,Structure (SMILES),relative cell viability
1,Cn1cc(C2=C(c3cn(C4CCN(Cc5ccccn5)CC4)c4ccccc34)C(=O)NC2=O)c2ccccc21,0.523
2,C[C@]12CC[C@H]3[C@@H](CC[C@@]45O[C@@H]4C(O)=C(C#N)C[C@]35C)[C@@H]1CC[C@@H]2O [Trilostane],0.778
3,Cn1c(CCCC(=O)O)nc2cc(N(CCCl)CCCl)ccc21 [Bendamustine HCl],0.999
4,CCC1(c2ccc(N)cc2)CCC(=O)NC1=O (stereo not drawn) [Aminoglutethimide],0.889
5,CN1c2ccccc2C(NCCCCCCC(=O)O)c2ccc(Cl)cc2S1(=O)=O (stereo not drawn) [Tianeptine sodium],0.946
6,COc1cc2c(cc1OC)C1CC(=O)C(CC(C)C)CN1CC2 (stereo not drawn) [Tetrabenazine (Xenazine)],1.04
7,CC(O)(CS(=O)(=O)c1ccc(F)cc1)C(=O)Nc1ccc(C#N)c(C(F)(F)F)c1 (stereo not drawn) [Bicalutamide],0.913
8,C[C@]12Cc3c[nH]nc3C[C@@H]1CC[C@@H]1[C@@H]2CC[C@@]2(C)[C@H]1CC[C@]2(C)O [Stanozolol],0.136
9,CN(C)C(=O)Oc1ccc[n+](C)c1 [Pyridostigmine Bromide],1.19
10,CN1[C@@H]2C[C@@H](OC(=O)[C@H](CO)c3ccccc3)C[C@H]1[C@@H]1O[C@@H]12 [Scopolamine HBr],1.03
11,CN(C)[C@@H]1C(=O)C(C(N)=O)=C(O)[C@@]2(O)C(=O)C3=C(O)c4c(O)cccc4[C@@](C)(O)[C@H]3[C@H](O)[C@@H]12 [Oxytetracycline (Terramycin)],1.01
12,COc1ccc(C(CN(C)C)C2(O)CCCCC2)cc1 (stereo not drawn) [Venlafaxine HCl],1.03
13,C=C1C[C@@H]2[C@H](CC[C@]3(C)C(=O)CC[C@@H]23)[C@@]2(C)C=CC(=O)C=C12 [Exemestane],1.08
